Whole data set: some 1,100 compounds, median “Renilla luciferase signal (cell health) relative to plate median” near 0.97, cut for the highest 2% near 1.6. For the sample, the highest values were picked, then their nearest neighbours and some compounds at random.
Test system: HEK293T (UBE3A T485A transfected, BAR Wnt reporter)
Assay: Renilla luciferase signal (cell health) relative to plate median (fold (linear ratio)); higher = higher Renilla signal
Conditions: 24 h
Summary of the method: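 Chemicals at 0.01–100 uM were left on transfected HEK293T cells for 24 h, after a four-hour wait following transfection. The cells held a BAR firefly luciferase Wnt reporter, TK-Renilla and an expression plasmid. Wnt activity, as the firefly/Renilla ratio from a Dual-Glo luciferase readout, and cell health, as raw Renilla, were median-centred within each plate. Results average four biological replicates.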

Structure (SMILES)	Renilla luciferase signal (concentration: 0.1 uM)	Renilla luciferase signal (concentration: 1 uM)	Renilla luciferase signal (concentration: 10 uM)	Renilla luciferase signal (concentration: 100 uM)	Renilla luciferase signal (concentration: 0.01 uM)
O=C(O)C1(c2ccc3c(c2)OC[C@H](Cc2ccc(-c4ccccc4)cc2)[C@H]3O)CCCC1	0.875	0.823	0.781	0.0901	–
CN(C)NC(=O)CCC(=O)O [Daminozide]	0.735	0.928	0.807	1.39	0.728
Cc1ccccc1N [2-Methylaniline]	1.15	1.29	1.25	1.25	–
CC1=C(C(=O)Nc2ccccc2)SCCO1 [Carboxin]	1.11	1.07	0.949	2.12	0.996
CN(C)C(=O)Nc1cccc(C(F)(F)F)c1 [Fluometuron]	0.858	0.955	0.915	1.74	1.01
Cc1ccc([N+](=O)[O-])cc1N [2-Methyl-5-nitroaniline]	1.11	1.21	1.15	0.978	–
CC(C)(C)c1cc(C(C)(C)C)c(O)c(C(C)(C)C)c1 [2,4,6-Tris(tert-butyl)phenol]	0.951	1.04	1.18	1.73	–
CCOC1Oc2ccc(OS(C)(=O)=O)cc2C1(C)C (configuration not stated) [Ethofumesate]	1.07	0.964	0.843	1.01	0.946
CC1=NNC(=O)N(/N=C/c2cccnc2)C1 [Pymetrozine]	0.911	0.966	0.97	1.45	0.89
CNC(=O)/C=C(\C)OP(=O)(OC)OC [Monocrotophos]	0.815	0.785	0.826	1.45	0.824
O=C(NC(=O)c1cc(F)c(F)cc1Cl)Nc1cc(F)ccc1N1CCC(C(=O)O)CC1	0.8	0.813	0.797	0.641	–
CCC(=O)O[C@H]1CC[C@H]2[C@@H]3CCC4=CC(=O)CC[C@]4(C)[C@H]3CC[C@]12C [Testosterone propionate]	0.869	0.772	0.878	1.11	–
CCN(CC)c1nc(C)cc(OP(=S)(OC)OC)n1 [Pirimiphos-methyl]	1.2	1	0.992	1.53	1.11
C1CC2OC2CC1C1CO1 (configuration not stated) [4-Vinyl-1-cyclohexene dioxide]	0.978	0.971	0.856	0.459	–
CCOC(=O)c1ccccc1C(=O)OCC [Diethyl phthalate]	0.834	0.893	0.976	1.05	–
CN/C(=N\[N+](=O)[O-])NCc1cnc(Cl)s1 [Clothianidin]	0.964	0.897	1.05	1.48	0.978
CCOC(=O)C(Cl)Cc1cc(-n2nc(C)n(C(F)F)c2=O)c(F)cc1Cl (configuration not stated) [Carfentrazone-ethyl]	1.11	0.895	0.956	1.9	0.995
OCCOc1ccccc1 [2-Phenoxyethanol]	0.856	0.906	0.983	1.74	0.629
O=C(Nc1ccccc1-c1ccc(Cl)cc1)c1cccnc1Cl [Boscalid]	0.848	0.903	0.818	1.24	0.775

Structure (SMILES)	Renilla luciferase signal (concentration: 0.1 uM)	Renilla luciferase signal (concentration: 1 uM)	Renilla luciferase signal (concentration: 10 uM)	Renilla luciferase signal (concentration: 100 uM)	Renilla luciferase signal (concentration: 0.01 uM)
CC(C)COC(=O)c1ccccc1C(=O)OCC(C)C [Diisobutyl phthalate]	0.825	0.827	0.867	1.01	–
CC12CC1(C)C(=O)N(c1cc(Cl)cc(Cl)c1)C2=O (configuration not stated) [Procymidone]	0.813	1.07	1.07	1.27	–
Nc1c(Cl)c(F)nc(OCC(=O)O)c1Cl [Fluroxypyr]	1.05	0.92	1.02	1.09	1.01
COC(=O)C(C)Oc1ccc(Oc2ccc(Cl)cc2Cl)cc1 (configuration not stated) [Diclofop-methyl]	0.869	0.732	0.936	2.15	1.01
CS(=O)(=O)NC(=O)c1cc(Oc2ccc(C(F)(F)F)cc2Cl)ccc1[N+](=O)[O-] [Fomesafen]	0.998	1.11	1.03	1.19	–
Cc1cc(Cc2ccc(N)c(C)c2)ccc1N [4,4'-Methylenebis(2-methylaniline)]	1.07	1.1	0.902	0.647	–
Nc1ccc(/N=N/c2ccccc2)cc1 [4-Aminoazobenzene]	0.476	0.565	0.351	0.181	–
C#CC(C)(C)NC(=O)c1cc(Cl)cc(Cl)c1 [Propyzamide]	1.2	1.12	1.09	1.72	1.38
CCCCOC(=O)[C@@H](C)Oc1ccc(Oc2ccc(C#N)cc2F)cc1 [Cyhalofop-butyl]	1.04	0.889	1.03	0.226	1.03
Oc1cccc2cccnc12 [8-Hydroxyquinoline]	0.779	0.797	0.764	0.0228	–
C=CC(=O)OCCCCCC(C)C [Isooctyl acrylate]	0.895	0.841	0.931	1.07	–
CCOP(=S)(OCC)SCn1c(=O)oc2cc(Cl)ccc21 [Phosalone]	1.15	1.1	1.11	0.931	0.915
CCOP(=S)(OCC)Oc1ccc([N+](=O)[O-])cc1 [Parathion]	1.13	1.04	1.11	1.36	1.03
Cc1nn(-c2cc(NS(C)(=O)=O)c(Cl)cc2Cl)c(=O)n1C(F)F [Sulfentrazone]	1.05	0.889	1.04	1.21	1.01
CCCN(CCC)c1c([N+](=O)[O-])cc(S(N)(=O)=O)cc1[N+](=O)[O-] [Oryzalin]	0.918	0.931	0.876	0.99	1.08
Cc1ccc(/N=C/N(C)/C=N/c2ccc(C)cc2C)c(C)c1 [Amitraz]	1.17	1.06	1.21	0.0374	1.29
CC(c1ccc(O)cc1)(c1ccc(O)cc1)c1ccc(O)cc1 [4,4',4"-Ethane-1,1,1-triyltriphenol]	0.468	0.58	0.509	0.0116	–
O=[N+]([O-])c1ccc(Oc2ccc(Cl)cc2Cl)cc1 [Nitrofen]	1.06	1.17	1.05	1.69	–
C[C@]12CCC(=O)C[C@@H]1CC[C@@H]1[C@@H]2CC[C@]2(C)[C@@H](O)CC[C@@H]12 [5alpha-Dihydrotestosterone]	0.867	0.848	1	2.06	–
